From PubChem
CHRM1 agonist: human M1 muscarinic receptor agonists, primary screen, Fluo-8 calcium fluorescence, CHO-K1 cells, HTS; CHO-K1 hM1, agonist mode; 0% DMSO, 100% acetylcholine EC100; AID 588814, 2011; activation, % at 3 µM; 0.33% of 360,000 active; Muscarinic acetylcholine receptor M1 (Homo sapiens), P11229;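 active = activation above the run's mean compound activation plus 3 SD, cut at about 16% in these data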;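 note: peak over basal fluorescence ratio within a 140 s kinetic read after compound addition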
Target sequence (P11229 whole entry, looked up): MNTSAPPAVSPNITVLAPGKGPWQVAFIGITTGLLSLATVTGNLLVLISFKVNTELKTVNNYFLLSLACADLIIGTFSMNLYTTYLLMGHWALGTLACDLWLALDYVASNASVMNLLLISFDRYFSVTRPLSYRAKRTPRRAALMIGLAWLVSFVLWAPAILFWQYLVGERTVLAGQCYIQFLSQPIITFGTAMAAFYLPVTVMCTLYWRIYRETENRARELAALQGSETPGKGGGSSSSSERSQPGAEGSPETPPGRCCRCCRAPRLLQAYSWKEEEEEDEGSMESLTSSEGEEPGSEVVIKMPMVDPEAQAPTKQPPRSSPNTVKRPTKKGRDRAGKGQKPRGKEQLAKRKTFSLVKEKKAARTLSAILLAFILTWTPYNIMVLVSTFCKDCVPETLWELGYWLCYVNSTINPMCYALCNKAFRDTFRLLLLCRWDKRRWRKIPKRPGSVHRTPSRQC
CHRM1 PAM: human M1 muscarinic receptor positive allosteric modulators, primary screen, CHO-K1 cells, Fluo-8 calcium fluorescence, 1536-well. CHO-K1 hM1, ACh EC20; 0% = ACh EC20, 100% = maximal ACh. activation, % at 3 µM. 0.088% of 360,000 active. AID 588819, 2011; in the data active = activation above about 19%, passing the limit was not always enough
M1 PAM parental: nonselective calcium activators in parental CHO-K1 cells, primary screen, counter-screen for M1 PAM project, cell-based, Fluo-8 calcium fluorescence, full deck, 1536-well. ATP EC20; 0% at ATP EC20, 100% at ATP max. activation, % at 3 µM. 0.02% of 360,000 active;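 active = activation above the run cutoff, the mean activation of all test compounds plus 3 SD, cut at about 40% in these data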;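 note: peak over basal fluorescence ratio in a 140 s read after ATP addition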
M1 antag: human M1 muscarinic receptor antagonists, primary screen, CHO-K1 cells, Fluo-8 calcium fluorescence, 1536-well | Muscarinic acetylcholine receptor M1 (Homo sapiens), P11229 | 1.3% of 360,000 active | CHO-K1 hM1, ACh EC80 antagonist | inhibition, % at 3 µM;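 active = percent inhibition above its own plate's cutoff, namely the mean of that plate's compound wells plus 3 SD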;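 note: peak over basal fluorescence ratio during 140 s after agonist addition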
M1 ag parental: counter-screen for M1 agonists: effect in parental CHO-K1 cells | Fluo-8 calcium fluorescence; scaled to maximal ATP response, vehicle zero | activation, % at 3 µM | 0.48% of 360,000 active | AID 602248, 2012; in the data active = activation above about 15%;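 note: untransfected CHO-K1 host cells lacking M1 receptor as counterscreen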
CHO-K1 Ca antag: counter-screen for M1 antagonists: effect in parental CHO-K1 cells. 0.6% of 360,000 active. AID 602250. ATP-induced calcium, Fluo-8 fluorescence. inhibition, % at 3 µM;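 active = inhibition above a per-plate cutoff, the plate's mean sample inhibition plus 3 SD, cut at about 24% in these data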
Each line names hits and unclear results; the compound was inactive in the other large screens. Shown are actives, neighbours in structure and some others; about 2.3% of the full set was active somewhere.

COc1ccc(F)cc1C(=O)C1CCCN(Cc2cccn2-c2cccnc2)C1 (centres undefined)	none
CCOC(=O)Cn1nc(C)c(NC(=O)CCc2ccccc2)c1C	none
N#C/C(=C\c1cccnc1)c1ccccc1[N+](=O)[O-]	none
CN(CC#CC(O)(c1ccccc1)c1ccccc1)C(C)(C)C	M1 antag 100
COc1cccc(-c2c(C(=O)N/N=C/c3ccoc3)nnn2-c2nonc2N)c1	none
COc1cc(CC(=O)OCC(=O)Nc2ccc(N(C)C)cc2)cc(OC)c1OC	none
O=C(OCc1nnc(-c2ccccc2)o1)c1cccc(-n2cnnn2)c1	none
CNS(=O)(=O)c1cccc(C(=O)NCC(c2cccs2)N(C)C)c1 (centres undefined)	none
COc1ccccc1OCCCCN1CCN(C(c2ccccc2)c2ccccc2)CC1	M1 antag 86
Cc1cc(C(C)(C)C)ccc1OC(=O)C1=CC=CN2CCS(=O)(=O)N=C12	none
Cc1ccc(NC(=O)/C(C#N)=N/Nc2ccc(C(=O)O)cc2)c(C)c1	CHRM1 PAM 24
Cc1ccc(OCC(=O)Nc2ccc3c(c2)OC(F)(F)O3)c([N+](=O)[O-])n1	M1 antag 49.2
Cc1ccc(-c2cc(C(=O)NCc3cccs3)no2)cc1	none
Cc1ccc(C(=O)NC2CCN(CC(=O)Nc3ccccc3Cl)CC2)cc1	M1 ag parental 16
Nc1cccc(N2C(=O)c3cccc4c(N)ccc(c34)C2=O)c1	CHRM1 agonist 44.5, M1 ag parental 15.3
Cc1ccccc1-c1nc(NCCN(C)C)nc2ccsc12	M1 antag 88
Cc1cc(C(=O)NC2CCCN(Cc3ccccc3F)C2)n[nH]1 (centres undefined)	none
Cc1ccc(S(=O)(=O)N(C)C[C@@H]2OCc3cn(nn3)CCCC(=O)N([C@@H](C)CO)C[C@H]2C)cc1	CHRM1 PAM 25
O=[N+]([O-])c1ccc(N/N=C/C=C/c2ccco2)cc1	M1 ag parental 21
CCCCCc1ccc(OCCC[n+]2ccccc2)c(CCCCC)c1	M1 antag 69
O=C(c1cc(COc2ccc3ncccc3c2)on1)N1CCCC1	none
N#CCCN=C(NS(=O)(=O)c1ccccc1)c1ccccc1	CHRM1 PAM 28
COC(=O)[C@H](Cc1ccccc1)NC(=O)NCCC1=CCCCC1	M1 antag 39
COc1ccc(N/C(N)=N/c2nc(C)cc(C)n2)cc1	none
C/C(=N\NC(=O)c1nn(C)c(C)c1Br)c1ccc(NC(=O)C2CCCC2)cc1	none
Cc1cc(Cl)c(S(=O)(=O)N2CCN(c3ccccn3)CC2)cc1OCC(=O)NC1CCCCC1	M1 antag 26
O=C(CCS(=O)(=O)c1ccc(Cl)cc1)NCCN1C(=O)S/C(=C\c2ccccc2F)C1=O	none
O=C(c1[nH]c(C(F)(F)F)nc1-c1ccccc1)N1CCN(c2c(Cl)cncc2Cl)CC1	CHRM1 agonist 17
OC[C@@H]1CN(Cc2ccc(-c3ccccc3)cc2)C[C@H](n2cnc3c(NC4CCC4)ncnc32)O1	M1 antag 34
COc1ccc(N2C(=NC(=O)C3CCCO3)SC3CS(=O)(=O)CC32)cc1 (centres undefined)	none
COc1ccc(C(=O)N2CCC(C(=O)Nc3ccccc3OC)CC2)cc1	none
Cc1ccc(C)c(S(=O)(=O)N2CCN(C(=O)CCCc3c[nH]c4ccccc34)CC2)c1	none
Nc1c(N(CCC2=CCCCC2)C(=O)Cc2ccc(F)cc2)c(=O)[nH]c(=O)n1Cc1ccccc1	CHRM1 agonist 19
Cc1ccc(OCCOC(=O)c2cc(S(=O)(=O)N3CCCCC3)ccc2N2CCOCC2)cc1	M1 antag 28.5
Cc1c(C(=O)N2CCCC2)sc(NC(=O)c2ccc(Cl)cc2)c1C#N	CHO-K1 Ca antag 24
O=C(Nc1ccccc1)OCCCCCOC(=O)Nc1ccccc1	CHO-K1 Ca antag 25.8
COc1ccc(/C(C)=N/N2CCCCC2)c(O)c1	CHRM1 agonist 18
CCCCc1c(Cc2ccccc2)ncn1CCc1ccccc1OC	none (no result: CHRM1 agonist, CHRM1 PAM, M1 antag)
Cc1cccnc1NC(=O)CN1C(=O)NC(C)(c2ccc3ccccc3c2)C1=O (centres undefined)	none
Cc1nc2c(OCc3ccc(C(F)(F)F)cc3)cccn2c1N(C)CC1CC1	M1 antag 36
COc1ccc(C(CNC(=O)CCNS(=O)(=O)c2ccccc2)N2CCOCC2)cc1 (centres undefined)	M1 antag 30
COCCn1c(CN2CCN(c3ccccc3)CC2)nc2c1c(=O)n(C)c(=O)n2C	M1 antag 33
O=C(NNC(=O)c1ccc(-n2cncn2)c([N+](=O)[O-])c1)c1ccc(Cl)cc1	none
Cc1cc(Cl)c(OCCOCCN2CCN(C)CC2)c(Br)c1	none
CC1Sc2ccc(S(=O)(=O)N3CCC(C(=O)Nc4ccc(Cl)cc4)CC3)cc2NC1=O (centres undefined)	M1 antag 45, CHO-K1 Ca antag 31
CC(=O)c1c(C)oc2ccc(NS(=O)(=O)c3ccc(O)c(C(=O)O)c3)cc12	none
CC(c1ccccc1)n1c(Br)nc2c1c(=O)[nH]c(=O)n2C (centres undefined)	none
CC(C)[C@H](NC(=O)c1ccccc1)C(=O)OCC(=O)Nc1sccc1C(N)=O	none
CCN1/C(=C2\C(=O)N(c3ccccc3)N=C2C)C=Cc2cc(C)ccc21	CHRM1 agonist 19.6, M1 ag parental 23.7
Cc1ccccc1OCC(=O)NNC(=S)NC(=O)c1ccco1	CHRM1 agonist 17.7
CCOC(=O)C1=C(CC)Nc2ccccc2N=C1NC(=O)c1cc(C)on1	none
C=CCOn1c(=O)c(-c2cccs2)[n+]([O-])c2ccccc21	CHO-K1 Ca antag 28.3
CCOC(=O)CN(C)Cc1cn(C)nc1-c1ccc(Oc2ccccc2)cc1	none
Fc1ccc(-c2nc3ccccn3c2NCc2ccc3c(c2)OCO3)cc1	CHO-K1 Ca antag 26
COc1ccc(C(=O)COC(=O)Cn2[nH]c(=O)c3ccccc3c2=O)c(OC)c1	none
NCCNCCNCCN	none
CN(C)c1ccc(C2CC(=O)NC3=C2C(=O)CC(C)(C)C3)cc1 (centres undefined)	none
COc1ccccc1COCC(O)CNCCc1ccc(C(F)(F)F)cc1 (centres undefined)	M1 ag parental 16
COc1cc(NC(=S)NC2CC(C)(C)NC(C)(C)C2)c(OC)cc1Cl	CHRM1 agonist 36.3
CC(=O)NC1CCCc2c1cnn2-c1ccc(C(C)(C)C)cc1 (centres undefined)	none
